# Data reported in ChEMBL document CHEMBL3433997, “St. Jude Leishmania screening dataset” (2016).
# Key:
# Type in all cases: functional
# [1] = target: Solute carrier family 2, facilitated glucose transporter member 1 (Homo sapiens) (UniProt P11166); test: ST_JUDE_LEISH: Cytotoxicity at 2uM final concentration against transgenic Leishmania Mexicana promastigotes LmGLUT1 that are glucose transport deficient and complemented with the human glucose transporter GLUT1. Activity is measured by DNA content using SYBR green in vitro
# Solute carrier family 2, facilitated glucose transporter member 1 (Homo sapiens), sequence (P11166 whole entry): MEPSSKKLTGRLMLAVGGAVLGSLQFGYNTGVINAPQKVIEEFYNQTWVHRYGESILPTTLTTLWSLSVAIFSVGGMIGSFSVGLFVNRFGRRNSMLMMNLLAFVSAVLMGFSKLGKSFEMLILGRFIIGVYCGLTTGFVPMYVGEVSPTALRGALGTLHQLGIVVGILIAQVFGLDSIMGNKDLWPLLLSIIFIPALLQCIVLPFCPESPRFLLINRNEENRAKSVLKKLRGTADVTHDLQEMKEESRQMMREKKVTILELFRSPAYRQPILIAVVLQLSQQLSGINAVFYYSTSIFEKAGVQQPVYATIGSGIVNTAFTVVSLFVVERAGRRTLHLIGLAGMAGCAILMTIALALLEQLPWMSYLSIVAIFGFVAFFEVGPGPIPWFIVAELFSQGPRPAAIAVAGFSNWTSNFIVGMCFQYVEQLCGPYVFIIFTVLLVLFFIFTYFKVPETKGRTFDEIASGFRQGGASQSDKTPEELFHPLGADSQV
# [2] = target: Hexose transporter 1 (Plasmodium falciparum) (UniProt O97467); test: ST_JUDE_LEISH: Cytotoxicity at 2uM final concentration against transgenic Leishmania Mexicana promastigotes LmPfHT that are glucose transport deficient and complemented with the Plasmodium falciparum hexose transporter. Activity is measured by DNA content using SYBR green in vitro
# [3] = target: Glucose transporter (Leishmania mexicana) (UniProt O61059); test: ST_JUDE_LEISH: Cytotoxicity at 2uM final concentration against transgenic Leishmania Mexicana promastigotes LmGT2 that are glucose transport deficient and complemented with the L. Mexicana glucose transporter 2. Activity is measured by DNA content using SYBR green in vitro
Structure (SMILES),inhibition [1] [%],inhibition [2] [%],inhibition [3] [%]
CS(=O)(=O)c1ccc(-c2cncc(Nc3cccc([N+](=O)[O-])c3)c2)cc1,7.42,7,6.3
O=C(/C=C/c1ccc(Cl)c(Cl)c1)NC1CCN(Cc2ccc(O)cc2)C1 (stereo unspecified),1.46,-0.06,-0.76
O=C(Nc1ccc(-c2csc(-c3nc4ccccc4[nH]3)c2)cc1)Nc1ccc(F)c(F)c1F,0.67,2.98,2.02
COc1ccc(N2C(N)=NC(N)=NC2(C)C)cc1OC,3.76,5.41,5.83
N#Cc1c(N2CCN(c3ccc(F)cc3)CC2)nc(N)c2c(N)nc3c(c12)CC(=O)N3C1CC1,-2.19,5.18,13.5
O=C(Nc1ccccc1N1CCOCC1)c1ncoc1-c1ccccc1C(F)(F)F,3.99,2.36,2.48
CC(C)NCc1cccc(-c2cccc(NC(=O)c3cccc(Cl)c3)c2)c1,-0.03,0.9,4.05
O=C(N[C@@H](CC1CCCCC1)C(=O)NCCN1CCCC1)c1ccc(O)c(-c2cccc(C(F)(F)F)c2)c1,-0.44,-0.43,0.16
COc1ccc(N2CCN(CCc3ccc(NC(=O)c4ccc([N+](=O)[O-])cc4)cc3)CC2)c(OC)c1,9.1,6.72,6.07
COc1cc(F)c2nccc([C@@H](O)CN3CCC(NC(=O)OCc4ccccc4)C(F)C3)c2c1 (stereo partly specified),11.6,16.3,3.75
COc1cccc(-c2cc(C(F)(F)F)n3ncc(C(=O)Nc4cc(Cl)ccc4O)c3n2)c1,0.65,1.53,-2.22
N#CC(CC(=O)c1ccc(Cl)cc1)c1cccc(F)c1 (stereo unspecified),1.46,-1.27,1.13
O=C(Nc1ccc2c(c1)CCN2C1CCN(Cc2ccc(F)cc2Cl)C1)c1ccco1 (stereo unspecified),1.66,0.61,2.25
COc1ccc(-c2cccc(NC(=O)c3cccc(Cl)c3)c2)cc1CN1CCCN(C)CC1,11.4,12,11.7
CCCCCC(=O)N1CCOC(CCN2CCc3c(c4ccccc4n3C)C2)(c2ccc(Cl)c(Cl)c2)C1 (stereo unspecified),10.5,7.81,9.52
CC1(C)NC(N)=NC(=N)N1OCc1ccc(-c2ccccc2)cc1,6.01,5.93,3.79

Structure (SMILES),inhibition [1] [%],inhibition [2] [%],inhibition [3] [%]
CC(C)(C)OC(=O)C1CCCN(Cc2ccc(-c3cccc(-c4nc5ccccc5[nH]4)c3)cc2)C1 (stereo unspecified),3.21,3.25,0.78
CN(C(=O)Nc1ccc(F)cc1)C1CCN(CCCCCNC(=O)/C=C/c2ccc(Cl)c(Cl)c2)CC1,1,1.65,2.01
CCc1c(C)nc(-n2nc(C)cc2NC(=O)CCc2ccccc2)[nH]c1=O,0.86,2.79,2.86
O=C(NC1CCN(c2ncc(C(F)(F)F)cc2Cl)CC1)c1cccs1,-1.13,-1.85,-3.08
CS(=O)(=O)Cc1ccc(Nc2nccc(-c3c(-c4cccc(NC(=O)c5c(F)cccc5F)c4)nn4ncccc34)n2)cc1,12,8.45,2.78
CNC(=O)COc1ccc(Nc2nnc(-c3ccc(C)c(S(=O)(=O)NCC4CCCO4)c3)c3ccccc23)cc1 (stereo unspecified),1.3,0.12,-0.43
CC1(C)[C@H]2CC[C@@H](CNc3nc(NCC(=O)Nc4ccc5ccccc5c4)nc(N4CCC(N5CCCC5)CC4)n3)[C@@H]1C2,0.95,2.52,2.89
O=C(/C=C/c1ccccc1Cl)Nc1ccc(Br)c(OCCN2CCN(CCN3CCOCC3)CC2)c1,1.48,1.38,0.88
Cc1c(F)cc(C(=O)NC2CC2)cc1-c1ccc2c(cnn2S(=O)(=O)c2ccc(C#N)cc2)c1,-0.7,1.11,0.73
CC=CC1CCNC(C(O)c2ccnc3ccc(OC)cc23)C1 (stereo unspecified),2.16,2.5,2.9
Cc1ccccc1C1CCN(C2CCC(NC(=O)C3=Cc4ccccc4OC3)CC2)CC1 (stereo unspecified),5.24,4.94,4.67
CN(C)Cc1ccc(CNC2CCN(Cc3ccccc3Cl)CC2)cc1,18.4,13.8,13.4
O=C(Nc1ccc(Cl)cc1)c1ccc(CN2CCCN(Cc3cccc(F)c3)CC2)cc1,-0.02,5.11,3.31
O=C(Nc1ccc(Cl)c(Cl)c1)N1CCC(CNCc2cccc([N+](=O)[O-])c2)CC1,3.92,4.18,5.3
Fc1ccc2[nH]c(-c3cccc(-c4ccc(CN5CCN(c6cnccn6)CC5)cc4)c3)nc2c1,14.3,12.5,8.14
CN(C)CC(=O)Nc1ccc(-c2ccc3ccnc(N)c3c2)cc1,13.7,24.3,5.49
